# Laboratory results taken from paper PMC10668032, “Altered binding affinity of SIX1-Q177R correlates with enhanced WNT5A and WNT pathway effector expression in Wilms tumor”.
# Over roughly 33,000 sequences, “e-score” has its median near -0.05; the highest 2% begin near 0.38. Many of the other results were omitted from the sample, so the highest values are more common in it than they were.
# Target: T1, SIX1-Q177R homeodomain (human, UniProt Q15475 108-198, Q177R)
# T1 sequence: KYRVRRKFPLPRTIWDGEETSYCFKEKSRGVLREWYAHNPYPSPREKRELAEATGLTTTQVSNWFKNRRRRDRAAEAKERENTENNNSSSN
# Test: universal protein binding microarray; Universal all-10-mer PBM (8x60K, AMADID 030236), 300 nM GST-tagged protein, Alexa Fluor 488 anti-GST; buffer, salt, pH and temperature not stated (as in Berger); high values mean tight binding
# Details: protein: ivt; tags: N-terminal GST; dsDNA, one strand shown
# Summary of the method: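 GST-tagged homeodomains were made by in vitro transcription/translation and quantified by anti-GST western blot against a recombinant GST standard curve. They were applied in duplicate at 300 nM final concentration to universal 'all 10-mer' protein binding microarrays (8×60K format). Binding was quantified as 8-mer E-scores with the Universal PBM Analysis Suite.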
row,Sequence,binding signal
1,CACACGCA,0.32 ± 0.022 E-score
2,GGGGGTCA,0.313 ± 0.0364 E-score
3,ACCCGGCT,0.202 ± 0.0126 E-score
4,ACGTGTAC,0.387 ± 0.0177 E-score
5,CAACTACA,0.2474 ± 0.00148 E-score
6,CGAATCCG,0.166 ± 0.0303 E-score
7,GAGACACC,0.462 ± 0.0147 E-score
8,CAGGTGTC,0.474 ± 0.0095 E-score
9,ATCCCCTG,0.156 ± 0.0119 E-score
10,CCCGCGCA,0.176 ± 0.0199 E-score
11,CACCATCA,0.231 ± 0.0313 E-score
12,AAGTGTAC,0.391 ± 0.0232 E-score
13,ACCCCCGA,0.298 ± 0.0252 E-score
14,CATGTGTC,0.19 ± 0.0338 E-score
15,CACCTCCC,0.256 ± 0.00611 E-score
16,GGGTCTCA,0.162 ± 0.0232 E-score
17,CACAACAC,0.38 ± 0.0127 E-score
18,AATGGGGT,0.246 ± 0.0257 E-score
19,GTACCCCA,0.247 ± 0.0214 E-score
20,CCGACCCC,0.24 ± 0.0393 E-score
21,CACTAGCA,0.163 ± 0.00431 E-score
22,GGTCGTAC,0.224 ± 0.0297 E-score
23,CGGCACCG,0.239 ± 0.0344 E-score
24,ACCCCCAA,0.312 ± 0.0125 E-score
25,CAAGGATA,0.184 ± 0.029 E-score

row,Sequence,binding signal
1,CATGATAC,0.287 ± 0.0236 E-score
2,ATGGTATC,0.3344 ± 0.0022 E-score
3,CACTATAG,0.192 ± 0.0146 E-score
4,AGTGTATC,0.399 ± 0.0163 E-score
5,CACCAGTC,0.2944 ± 0.00254 E-score
6,CGTGTTGA,0.358 ± 0.0177 E-score
7,AGGGTGTA,0.475 ± 0.00846 E-score
8,ACAAGGGT,0.21 ± 0.00286 E-score
9,ATAGCACG,0.157 ± 0.0235 E-score
10,GTGTAGAA,0.427 ± 0.0121 E-score
11,CACTGTGA,0.177 ± 0.00305 E-score
12,AAACACTC,0.321 ± 0.0305 E-score
13,ACTACCCG,0.204 ± 0.0121 E-score
14,CCCTAAGA,0.276 ± 0.0324 E-score
15,CACTAACC,0.17 ± 0.00501 E-score
16,GGTATCCA,0.3692 ± 0.00211 E-score
17,GCTGAACA,0.169 ± 0.0308 E-score
18,GGGTGTTA,0.475 ± 0.00715 E-score
19,AGACACTG,0.341 ± 0.0138 E-score
20,CACACTAA,0.204 ± 0.0117 E-score
21,GGATCACC,0.203 ± 0.0315 E-score
22,CTCCCGCA,0.155 ± 0.0331 E-score
23,GTAACACA,0.223 ± 0.0443 E-score
24,GCGGACAC,0.406 ± 0.0139 E-score
25,ACGGTGTA,0.4693 ± 0.00139 E-score

row,Sequence,binding signal
1,ACCCGGGC,0.199 ± 0.0334 E-score
2,ACCCACCA,0.2 ± 0.00308 E-score
3,ACACGCGT,0.402 ± 0.0109 E-score
4,GACCCGCC,0.18 ± 0.0248 E-score
5,CACGATGC,0.182 ± 0.0345 E-score
6,GCACCGAC,0.225 ± 0.017 E-score
7,TACACCTA,0.47 ± 0.00841 E-score
8,ACACAACA,0.268 ± 0.0457 E-score
9,GTATCGTA,0.18 ± 0.0138 E-score
10,GGGGATAC,0.254 ± 0.0111 E-score
11,CGCGCACC,0.193 ± 0.014 E-score
12,ACTCGGTG,0.368 ± 0.00838 E-score
13,CACCATAC,0.3492 ± 0.0017 E-score
14,CACGTGAC,0.258 ± 0.0152 E-score
15,GCTGGGTA,0.227 ± 0.00462 E-score
16,AACACCAA,0.46725 ± 0.00029 E-score
17,AGTGTGAT,0.223 ± 0.0157 E-score
18,ACCACGCA,0.24 ± 0.0201 E-score
19,GCTTACAC,0.437 ± 0.0203 E-score
20,AGTGTCAT,0.462 ± 0.0172 E-score
21,CAACCCCA,0.173 ± 0.00554 E-score
22,ACTATACA,0.238 ± 0.0193 E-score
23,ACCCCGTC,0.178 ± 0.0222 E-score
24,ACCAGGCA,0.151 ± 0.0134 E-score
25,ACCACCGC,0.199 ± 0.00668 E-score

row,Sequence,binding signal
1,CGGGGTCA,0.269 ± 0.0255 E-score
2,ACACCCGC,0.4623 ± 0.00219 E-score
3,CCCCCCCC,0.188 ± 0.0377 E-score
4,AGGGGTGC,0.221 ± 0.0348 E-score
5,GGTCACAC,0.384 ± 0.0098 E-score
6,TATCAACA,0.288 ± 0.0159 E-score
7,ACCCCGGG,0.302 ± 0.0198 E-score
8,GGGTTACA,0.242 ± 0.0177 E-score
9,ACTGGGCG,0.192 ± 0.0152 E-score
10,GTACAACA,0.2 ± 0.0164 E-score
11,TACACACA,0.259 ± 0.0395 E-score
12,ATGTACCC,0.19 ± 0.00303 E-score
13,AGTGTTAA,0.394 ± 0.0556 E-score
14,ACTCTACA,0.296 ± 0.00689 E-score
15,AGACACGG,0.377 ± 0.019 E-score
16,GACTCCTA,0.2147 ± 0.000728 E-score
17,GTGTACTA,0.438 ± 0.0127 E-score
18,GAGAATAC,0.194 ± 0.00365 E-score
19,GCGACACC,0.487 ± 0.00655 E-score
20,CTAGTCAC,0.19 ± 0.0126 E-score
21,CCGGTACA,0.224 ± 0.00738 E-score
22,CACCAGGG,0.284 ± 0.0249 E-score
23,CACTTCAA,0.265 ± 0.016 E-score
24,AACGAACA,0.208 ± 0.0231 E-score
25,CACGGACA,0.298 ± 0.0109 E-score

row,Sequence,binding signal
1,AGCACCCG,0.262 ± 0.00343 E-score
2,CACGGGTA,0.291 ± 0.0126 E-score
3,GGCACCAC,0.215 ± 0.0174 E-score
4,CGTGTTAC,0.408 ± 0.00576 E-score
5,GTGTGGGA,0.286 ± 0.0336 E-score
6,AGGGGTTA,0.21 ± 0.0107 E-score
7,GGAGGGGA,0.158 ± 0.02 E-score
8,GAATACAC,0.408 ± 0.0236 E-score
9,ATCGGGCA,0.195 ± 0.0164 E-score
10,CGAAACAC,0.339 ± 0.0288 E-score
11,ATGATCCC,0.251 ± 0.0242 E-score
12,CACTCGCA,0.264 ± 0.0114 E-score
13,AAGTAGTG,0.27 ± 0.0294 E-score
14,CTAGACCC,0.184 ± 0.00755 E-score
15,CACCCAAA,0.255 ± 0.0189 E-score
16,CACCACCC,0.3364 ± 0.00314 E-score
17,AAGACACG,0.35 ± 0.00553 E-score
18,CACCAGCG,0.22 ± 0.0046 E-score
19,CCCTAGCA,0.17 ± 0.00574 E-score
20,ACCCGAAC,0.173 ± 0.0027 E-score
21,CGGACGAC,0.152 ± 0.037 E-score
22,CACCGGAC,0.315 ± 0.0498 E-score
23,CCCCTCGA,0.23 ± 0.0411 E-score
24,CCCGATTA,0.166 ± 0.0206 E-score
25,ATACCATC,0.151 ± 0.00506 E-score

row,Sequence,binding signal
1,GATACCCA,0.3616 ± 0.000587 E-score
2,ATACCGGA,0.178 ± 0.0104 E-score
3,CACCTCCG,0.344 ± 0.00638 E-score
4,AGATAGAC,0.154 ± 0.0062 E-score
5,ACTACCCC,0.267 ± 0.00871 E-score
6,GTAGTGTA,0.427 ± 0.00906 E-score
7,ACACGTAG,0.325 ± 0.012 E-score
8,ACGTGTAA,0.413 ± 0.0225 E-score
9,CCCCTACG,0.181 ± 0.00578 E-score
10,CTGTGTTC,0.175 ± 0.0413 E-score
11,AACACGGT,0.383 ± 0.0148 E-score
12,CTCCGACA,0.175 ± 0.075 E-score
13,AGTGTCAG,0.4435 ± 0.00254 E-score
14,CCGGTGTC,0.4894 ± 0.00404 E-score
15,CGCCGACA,0.209 ± 0.0201 E-score
16,CCTCGACA,0.218 ± 0.00226 E-score
17,AGAGTGTA,0.424 ± 0.0108 E-score
18,AACGAGTG,0.189 ± 0.0329 E-score
19,GATTGAAC,0.162 ± 0.0507 E-score
20,CAGGATAC,0.168 ± 0.0209 E-score
21,CGTACTCC,0.221 ± 0.003 E-score
22,ACTCTGAC,0.172 ± 0.00272 E-score
23,GAAGTGTA,0.368 ± 0.0537 E-score
24,GCTCACAC,0.276 ± 0.0114 E-score
25,GTGTAAAC,0.445 ± 0.018 E-score

row,Sequence,binding signal
1,ACCGTGTG,0.259 ± 0.0453 E-score
2,ACACTAGG,0.381 ± 0.0153 E-score
3,GGGAGTAA,0.225 ± 0.0261 E-score
4,CTAACCCC,0.223 ± 0.0193 E-score
5,CGGGATCA,0.269 ± 0.00773 E-score
6,AACACCGA,0.4686 ± 0.00331 E-score
7,CCTGACGC,0.161 ± 0.00552 E-score
8,TGAACACA,0.173 ± 0.0727 E-score
9,AATCTGAC,0.17 ± 0.00849 E-score
10,TATATATA,0.181 ± 0.042 E-score
11,GACACGCC,0.4444 ± 0.00225 E-score
12,CAGTGTAG,0.4232 ± 0.00358 E-score
13,CTGTACCC,0.183 ± 0.0197 E-score
14,ATACCCCA,0.254 ± 0.016 E-score
15,CTTAGGGA,0.151 ± 0.0622 E-score
16,CGAGTACG,0.19 ± 0.0193 E-score
17,ACACAGCC,0.164 ± 0.059 E-score
18,TACCAACA,0.167 ± 0.0345 E-score
19,CAAACACC,0.4485 ± 0.00209 E-score
20,GGTAAACA,0.188 ± 0.00443 E-score
21,GCAGGGTA,0.162 ± 0.00253 E-score
22,AACACACG,0.231 ± 0.0156 E-score
